Measured values as given in PubChem BioAssay (NCI).
The panel holds about 79,000 compounds, 15% with a hit somewhere; the sample as a whole holds those more often. A number with no mark means an inactive call. Active and inactive are the calls of the source. Cut-off read from the data, not from the text of the source: active = growth inhibition above about 70%; inactive = the rest.

Tests used:
[1] = NCI Yeast Anticancer Drug Screen. Data for the rad50 strain (AID 155);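 note: 0% = growth of vehicle-only cultures of the same strain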; conditions: S. cerevisiae rad50 strain growth inhibition, stronger effect = higher value
In short: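 Growth of the mutant yeast was measured after compound exposure and referenced to vehicle-treated cultures.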

[2] = NCI Yeast Anticancer Drug Screen. Data for the mec2-1 strain (AID 157); conditions: S. cerevisiae mec2-1 strain, stronger effect = higher value
In short: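 Cells of the genetically defined mec2-1 yeast strain are incubated with test compound. Inhibition of growth is calculated against vehicle-treated controls.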

[3] = NCI Yeast Anticancer Drug Screen. Data for the sgs1 mgt1 strain (AID 161);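 note: 0% = growth of cultures given vehicle only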; conditions: S. cerevisiae sgs1 mgt1 strain, stronger effect = higher value
In short: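 Genetically altered yeast, compound exposure, growth inhibition relative to vehicle.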

[4] = NCI Yeast Anticancer Drug Screen. Data for the cln2 rad14 strain (AID 165);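 note: 0% = growth equal to vehicle treated cultures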; conditions: S. cerevisiae cln2 rad14 strain, stronger effect = higher value
In short: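 The screen exposed genetically defined yeast (cln2 rad14) to test compounds and scored growth inhibition relative to vehicle-treated controls.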

[5] = NCI Yeast Anticancer Drug Screen. Data for the bub3 strain (AID 167); conditions: S. cerevisiae bub3 mutant strain, stronger effect = higher value
In short: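 Whole-cell yeast assay. The mutant strain was incubated with compounds, and growth inhibition was determined by comparison with vehicle-treated cells.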

[6] = NCI Yeast Anticancer Drug Screen. Data for the mlh1 rad18 strain (AID 175); conditions: S. cerevisiae mlh1 rad18 strain growth inhibition, stronger effect = higher value
In short: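 Compound-treated yeast growth, normalised to vehicle controls. Strain bears defined DNA repair mutations.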

[7] = at 5.0 µM (retest, dose inferred, filed as 0.5)
[8] = at 50.0 µM (retest, dose inferred, filed as 5.0)

Row | SMILES | growth inhibition [1, 7] | growth inhibition [1, 8] | growth inhibition ([1]; at 50.0 µM) | growth inhibition [2, 7] | growth inhibition [2, 8] | growth inhibition ([2]; at 50.0 µM) | growth inhibition [3, 7] | growth inhibition [3, 8] | growth inhibition ([3]; at 50.0 µM) | growth inhibition [4, 7] | growth inhibition [4, 8] | growth inhibition ([4]; at 50.0 µM) | growth inhibition [5, 7] | growth inhibition [5, 8] | growth inhibition ([5]; at 50.0 µM) | growth inhibition [6, 7] | growth inhibition [6, 8] | growth inhibition ([6]; at 50.0 µM)
1 | CCCCCCCCCCCCCCCCOS(=O)(=O)O | 24% | 99% (active) | 98% (active) | 13% | 100% (active) | 98.5% (active) | 49% | 100% (active) | 98.8% (active) | 5% | 99% (active) | 97.7% (active) | 20% | 100% (active) | 98.8% (active) | 42% | 100% (active) | 99% (active)
2 | S=C1NC2=C(CSC/C2=C\c2ccccc2)C(c2ccccc2)N1 (configuration not stated) | 10% | 96% (active) | 60.2% | -8% | 97% (active) | 58.2% | 8% | 97% (active) | 65.2% | 26% | 96% (active) | 68.8% | -45% | 96% (active) | 73.1% (active) | 35% | 97% (active) | 72.3% (active)
3 | Clc1nc(Cl)c(Cl)c(-c2ccccc2)n1 | 35% | 75% (active) | 90.3% (active) | 29% | 70% (active) | 92.7% (active) | 18% | 77% (active) | 89% (active) | 17% | 73% (active) | 84.8% (active) | 12% | 86% (active) | 85% (active) | 55% | 77% (active) | 87.3% (active)
4 | CC12CCC3C(CCC4CC(O)CCC43C)C1CC=CO2 (configuration not stated) | 1% | 98% (active) | 23.4% | 32% | 99% (active) | 50.6% | 17% | 99% (active) | 11.3% | 0% | 99% (active) | -1.5% | 45% | 98% (active) | 59.4% | 24% | 99% (active) | 68.9%
5 | O=S(=O)(C#Cc1ccccc1)c1ccccc1 | 12% | 98% (active) | 99.4% (active) | -11% | 99% (active) | 99.5% (active) | 24% | 99% (active) | 99.4% (active) | 7% | 99% (active) | 99.2% (active) | 3% | 98% (active) | 99.1% (active) | 16% | 99% (active) | 99% (active)
6 | Oc1c(Br)cc(Br)c2cccnc12 | 93% (active) | 97% (active) | 98.7% (active) | 35% | 97% (active) | 98.9% (active) | 88% (active) | 97% (active) | 98.5% (active) | 82% (active) | 97% (active) | 97.3% (active) | 28% | 88% (active) | 98.3% (active) | 96% (active) | 96% (active) | 98.4% (active)
7 | Cc1nc2c(Cl)cccc2c2ccccc12 | 14% | 94% (active) | 94.2% (active) | 4% | 93% (active) | 85.7% (active) | 5% | 95% (active) | 87.5% (active) | -10% | 95% (active) | 88% (active) | -1% | 95% (active) | 93.4% (active) | 18% | 98% (active) | 94.5% (active)
8 | CCN(CC)CCC(=O)NC1c2ccc(Cl)cc2Oc2c(C)cccc21 (configuration not stated) | -23% | 21% | 54.6% | -1% | -7% | -14.2% | 2% | 19% | 40.6% | 18% | 51% | 15.2% | 3% | 7% | -30.5% | 8% | 44% | 17.6%
9 | O=c1c(O)cc2c(O)oc3c(=O)c(O)c(O)c4c(O)oc1c2c43 | 58% | 96% (active) | 88.4% (active) | 23% | 93% (active) | 57.2% | 41% | 90% (active) | 67.2% | 12% | 90% (active) | 50.3% | 25% | 90% (active) | 85% (active) | 41% | 96% (active) | 66.2%
10 | O=C1/C(=C/c2ccccc2)CN(C(=O)C(F)(F)F)C/C1=C\c1ccccc1 | 63% | 84% (active) | 65.3% | 43% | 80% (active) | 40% | 52% | 94% (active) | 46% | 41% | 78% (active) | 42.2% | 53% | 93% (active) | 55.1% | 66% | 92% (active) | 53.6%
11 | C=CC[C@]1(C(C)Cc2ccc(OC)c(OC)c2)C[C@@H](OC)C=CC1=O (some centres not stated) | -7% | 89% (active) | 88% (active) | 8% | 89% (active) | 93% (active) | 0% | 85% (active) | 88.8% (active) | 13% | 86% (active) | 88.5% (active) | 7% | 92% (active) | 89.5% (active) | -1% | 92% (active) | 96% (active)
12 | CCCOCCC#N | 8% | -2% | -11.6% | 5% | 0% | 7.45% | -6% | 1% | -8.1% | 5% | -2% | 40.9% | 7% | 13% | -1.65% | 7% | -1% | -17.9%
13 | Nc1ccc2c(S(=O)(=O)O)cc(S(=O)(=O)O)cc2c1 | 3% | 0% | -21.6% | 2% | -1% | -6.25% | 0% | -2% | -10.4% | 3% | 2% | 61.4% | 2% | -2% | 6.3% | 1% | -1% | -31.4%
14 | O=c1[nH]c(C(F)(F)F)c(F)c(=O)[nH]1 | 0% | -2% | 69.3% | 3% | 1% | 93.5% (active) | 2% | 27% | 86.7% (active) | 3% | 5% | 94.1% (active) | -2% | -5% | 63.1% | -2% | -3% | 95% (active)
15 | Cc1cccc(C)c1NC(=O)CCc1nnc(N)n1N | 17% | 4% | -20.6% | -1% | -3% | 3.75% | 7% | -2% | 18.8% | -6% | 6% | -23.4% | -3% | -2% | 8.7% | -3% | -1% | 16.4%
16 | COc1ccc(/C=N/Nc2cc(C)nc3cc4c(cc23)OCO4)c2ccccc12 | 20% | 88% (active) | 82.6% (active) | 6% | 81% (active) | 85.8% (active) | 22% | 91% (active) | 86% (active) | 0% | 24% | 57.6% | 8% | 37% | 97.9% (active) | 12% | 82% (active) | 94.8% (active)
17 | O=C1OC(=O)C2C(c3ccccc3)=C(c3ccccc3)C(c3ccccc3)=C(c3ccccc3)C12 (configuration not stated) | 37% | 77% (active) | 61% | 35% | 72% (active) | 50% | 33% | 62% | 54.4% | 32% | 67% | 76.2% (active) | 29% | 63% | 56% | 47% | 81% (active) | 62%
18 | CN(C)c1ccc(/C=C/c2nc3ccccc3[nH]2)cc1 | -2% | 89% (active) | 54% | -9% | 77% (active) | 56.8% | -3% | 89% (active) | 37.1% | -7% | 67% | 16.7% | -10% | 54% | 14.6% | -13% | 97% (active) | 80% (active)
19 | O=[N+]([O-])c1ccc(Cl)cc1C(Nc1nncs1)Nc1nncs1 | 8% | 81% (active) | 74.7% (active) | 7% | 76% (active) | 40.6% | 17% | 84% (active) | 86% (active) | 2% | 55% | 41.2% | -1% | 58% | 57.4% | 0% | 88% (active) | 80% (active)
